Inconclusive results are not listed. Calls of active or inactive are those of the source. The calls were made as follows, unless noted: active = hit-call score of the fitted dose curve at least 0.9, where 1 is the maximum; inconclusive = response in the unintended direction; inactive = score below 0.9.
Assays:
[1] = read-out: glucuronosyltransferase (UGT1A1), UGT1A1 (gene 54658); assay: CLD_UGT1A1_24hr: CellzDirect (CLD) Gene Expression Assay for glucuronosyltransferase (UGT1A1) at 24 hours (AID 2283696)
Procedure, shortened: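 UGT1A1 transcript induction was measured by quantitative nuclease protection assay (chemiluminescence) in human hepatocyte cultures 24 h after daily fresh dosing, with 0.2% DMSO as vehicle and baseline.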

[2] = read-out: Cytochrome P450 3A4 (Homo sapiens) (UniProt P08684); assay: CLD_CYP3A4_48hr: CellzDirect (CLD) Gene Expression Assay for xenobiotic metabolism (CYP3A4) at 48 hours (AID 2283698)
Procedure, shortened: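 CYP3A4 induction read by qNPA chemiluminescence after 48 h, with fresh dosing solutions on consecutive days, in cultured human hepatocytes (two donors). Vehicle 0.2% DMSO as baseline; microscopy-based cytotoxicity annotated yes/no alongside data.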

[3] = read-out: Cytochrome P450 2C19 (Homo sapiens) (UniProt P33261); assay: CLD_CYP2C19_48hr: CellzDirect (CLD) Gene Expression Assay for xenobiotic metabolism (CYP2C19) at 48 hours (AID 2283700);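 also: fitted upward so actives raise CYP2C19 mRNA above the 0.2% DMSO vehicle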
Procedure, shortened: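 CYP2C19 mRNA induction read by chemiluminescent quantitative nuclease protection assay after 48 h, with fresh compound added daily for two days to cultured human liver hepatocytes. Activity fitted upward against 0.2% DMSO vehicle.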

[4] = CLD_ACTIN_48hr: CellzDirect (CLD) Gene Expression Assay for Baseline Control (Actin) at 48 hours (AID 2283702)
Procedure, shortened: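 Background-control actin mRNA read by qNPA chemiluminescence at 48 h. Human hepatocyte cultures from two donors received fresh multi-concentration chemical doses daily for two days; 0.2% DMSO served as vehicle baseline.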

[5] = read-out: Broad substrate specificity ATP-binding cassette transporter ABCG2 (Homo sapiens) (UniProt Q9UNQ0); assay: CLD_ABCG2_48hr: CellzDirect (CLD) Gene Expression Assay for ABC Transporter (ABCG2) at 48 hours (AID 2283704);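 as to AC50: potency for induction of ABCG2 mRNA above the DMSO baseline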
Procedure, shortened: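 ABCG2 transcript measured at 48 h by quantitative nuclease protection (chemiluminescent) and fitted for increase relative to 0.2% DMSO. Hepatocyte cultures from separate donors got fresh compound daily over two days; morphology annotated cytotoxicity.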

[6] = read-out: Glyceraldehyde-3-phosphate dehydrogenase (Homo sapiens) (UniProt P04406); assay: CLD_GAPDH_48hr: CellzDirect (CLD) Gene Expression Assay for Baseline Control (Glyceraldehyde 3-phosphate dehydrogenase) at 48 hours (AID 2283706);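 also: active means higher GAPDH mRNA than DMSO vehicle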
Procedure, shortened: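 GAPDH baseline-control readout: qNPA chemiluminescent mRNA quantitation in human liver primary cells 48 h after daily dosing on two consecutive days, vehicle 0.2% DMSO; gain of signal fitted against DMSO, cytotoxicity flagged by phase-contrast morphology.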

[7] = read-out: glucuronosyltransferase (UGT1A1), UGT1A1 (gene 54658); assay: CLD_UGT1A1_48hr: CellzDirect (CLD) Gene Expression Assay for glucuronosyltransferase (UGT1A1) at 48 hours (AID 2283709);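 also: actives increase expression relative to DMSO so potency refers to induction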
Procedure, shortened: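 Quantitative nuclease protection assay (chemiluminescent) for UGT1A1 mRNA at 48 h in human hepatocyte cultures from two donors, redosed daily with fresh solutions. Induction fitted relative to 0.2% DMSO; phase-contrast morphology annotated cytotoxicity.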

[8] = CEETOX_H295R_MTT_cell_viability: Viability Assessment in the CeeTox HT-H295R MTT Assay (AID 2283718; active = hit-call score of the fitted dose curve at least 0.9, where 1 is the maximum; inactive = score below 0.9;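 as to AC50: curve fitted both ways so AC50 may mark viability loss or gain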)
Procedure, shortened: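 Human H295R adrenal cells, prestimulated 48 h with 10 uM forskolin, were exposed 48 h to chemicals in 0.1% DMSO. Viability was measured in the same wells by MTT (0.5 mg/ml, 4 h, 37 C), absorbance 570/650 nm, as percent of controls.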

[9] = read-out: Cytochrome P450 2C9 (Homo sapiens) (UniProt P11712); assay: CLD_CYP2C9_48hr: CellzDirect (CLD) Gene Expression Assay for xenobiotic metabolism (CYP2C9) at 48 hours (AID 2283701; active = hit-call score of the fitted dose curve at least 0.9, where 1 is the maximum; inactive = score below 0.9)
Procedure, shortened: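 mRNA level measured by quantitative nuclease protection (S1 digestion, chemiluminescent detection) in lysates of human primary hepatocytes exposed 48 h with daily re-dosing. Induction fitted positively versus 0.2% DMSO; morphology-based cytotoxicity flagged yes/no.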

[10] = read-out: alkyl and aryl transferase (GSTA2), GSTA2 (gene 2939); assay: CLD_GSTA2_48hr: CellzDirect (CLD) Gene Expression Assay for alkyl and aryl transferase (GSTA2) at 48 hours (AID 2283708);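 also: active means mRNA induction above DMSO vehicle baseline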
Procedure, shortened: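 GSTA2 mRNA quantified by qNPA chemiluminescence in human primary hepatocyte lysates after 48 h of daily fresh chemical dosing. Increases fitted against 0.2% DMSO vehicle baseline; cytotoxicity from morphology annotated yes/no.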

[11] = STM_H9_OrnithineISnorm_perc: Stemina devTOX quickPredict H9 human embryonic stem cell (hESC)-based Assay for Ornithine (ORN) Metabolite Biomarker, Normalized (AID 2283712; active = hit-call score of the fitted dose curve at least 0.9, where 1 is the maximum; inactive = score below 0.9;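 also: ornithine released into spent medium during last day measured by mass spectrometry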)
Procedure, shortened: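 Metabolite endpoint from spent media of pluripotent H9 cells treated 72 h with daily re-feeding; ornithine measured by UPLC-HRMS against its 13C spike-in and referenced to the median 0.1% DMSO vehicle response.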

[12] = STM_H9_CystineISnorm_perc: Stemina devTOX quickPredict H9 human embryonic stem cell (hESC)-based Assay for Cystine (CYSS) Metabolite Biomarker, Normalized (AID 2283713; active = hit-call score of the fitted dose curve at least 0.9, where 1 is the maximum; inactive = score below 0.9)
Procedure, shortened: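 Normalized cystine level in conditioned medium from the final 24h of a 72h treatment of pluripotent H9 cells (daily media and compound renewal). Quantified by UPLC-HRMS with C13-labeled internal standard; scaled to median of 0.1% DMSO vehicle wells.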

[13] = read-out: ABC Transporter (ABCB11), ABCB11 (gene 8647); assay: CLD_ABCB11_48hr: CellzDirect (CLD) Gene Expression Assay for ABC Transporter (ABCB11) at 48 hours (AID 2283697)
Procedure, shortened: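 Induction of ABCB11 mRNA relative to 0.2% DMSO, measured at 48 h by qNPA chemiluminescence. Cultured human hepatocytes (two donors) received fresh dosing solutions at several concentrations on two consecutive days.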

[14] = tested on: Thyroperoxidase (TPO), gene 445522; assay: CCTE_Simmons_GUA_TPO: CCTE's Guaiacol Assay for Thyroperoxidase (TPO) Inhibition, Simmons Lab (AID 2283750)
Procedure, shortened: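 Porcine thyroid microsomes (25 ug) in 200mM potassium phosphate, preincubated 30 s at 37C with compound (8 concentrations, 5 nM–87.5 uM) and 35mM guaiacol; 1mM H2O2 starts reaction. Absorbance change at 450nm over first 80 s; loss of signal versus DMSO, three replicates.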

[15] = read-out: xenobiotic metabolism (CYP1A2), CYP1A2 (gene 1544); assay: CLD_CYP1A2_48hr: CellzDirect (CLD) Gene Expression Assay for xenobiotic metabolism (CYP1A2) at 48 hours (AID 2283703)
Procedure, shortened: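 Cytotoxicity was flagged yes/no from morphology, while CYP1A2 transcript induction was detected by qNPA chemiluminescence after a 48-hour exposure. Human primary hepatocyte cultures from separate donors received fresh dosing solutions daily over two days, with 0.2% DMSO as vehicle and baseline.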

[16] = STM_H9_OrnCyssISnorm_ratio: Stemina devTOX quickPredict H9 human embryonic stem cell (hESC)-based Assay for Ornithine (ORN):Cystine (CYSS) Ratio (AID 2283714)
Procedure, shortened: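 UPLC-HRMS of spent media: ORN/CYSS ratio of internal-standard-normalized percentages, DMSO (0.1%) baseline. Pluripotent H9 hESCs, 72h exposure, daily re-dosing with fresh media; last 24h media collected.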

[17] = read-out: Cytochrome P450 2B6 (Homo sapiens) (UniProt P20813); assay: CLD_CYP2B6_48hr: CellzDirect (CLD) Gene Expression Assay for xenobiotic metabolism (CYP2B6) at 48 hours (AID 2283699);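 also: actives raise transcript level above DMSO so potency reflects induction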
Procedure, shortened: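 CYP2B6 transcript induction, read by quantitative nuclease protection (S1 digestion, chemiluminescent detection) 48 h after dosing, is fitted upward against 0.2% DMSO. Cultured human liver primary cells, two donor preparations, received fresh chemical daily over multiple concentrations.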

Measured: AC50

Chain of Broad substrate specificity ATP-binding cassette transporter ABCG2 (Homo sapiens) (Q9UNQ0 whole entry, looked up): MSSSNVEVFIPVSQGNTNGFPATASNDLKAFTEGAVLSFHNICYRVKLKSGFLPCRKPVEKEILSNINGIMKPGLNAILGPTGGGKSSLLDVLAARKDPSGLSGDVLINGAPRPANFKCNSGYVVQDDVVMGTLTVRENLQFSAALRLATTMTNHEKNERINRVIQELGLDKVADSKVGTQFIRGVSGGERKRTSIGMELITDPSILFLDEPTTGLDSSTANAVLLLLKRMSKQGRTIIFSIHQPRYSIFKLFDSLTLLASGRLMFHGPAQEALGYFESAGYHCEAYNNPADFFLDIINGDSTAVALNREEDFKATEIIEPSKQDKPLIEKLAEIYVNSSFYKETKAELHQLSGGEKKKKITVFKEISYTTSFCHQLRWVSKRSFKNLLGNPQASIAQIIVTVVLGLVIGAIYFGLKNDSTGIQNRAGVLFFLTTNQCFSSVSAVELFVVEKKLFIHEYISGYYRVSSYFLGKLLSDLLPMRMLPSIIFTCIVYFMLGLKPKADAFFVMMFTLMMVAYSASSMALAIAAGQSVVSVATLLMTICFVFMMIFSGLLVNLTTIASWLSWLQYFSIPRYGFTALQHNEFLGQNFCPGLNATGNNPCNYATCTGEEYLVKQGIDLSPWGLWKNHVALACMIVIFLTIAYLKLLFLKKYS
Chain of Cytochrome P450 2C19 (Homo sapiens) (P33261 whole entry, looked up): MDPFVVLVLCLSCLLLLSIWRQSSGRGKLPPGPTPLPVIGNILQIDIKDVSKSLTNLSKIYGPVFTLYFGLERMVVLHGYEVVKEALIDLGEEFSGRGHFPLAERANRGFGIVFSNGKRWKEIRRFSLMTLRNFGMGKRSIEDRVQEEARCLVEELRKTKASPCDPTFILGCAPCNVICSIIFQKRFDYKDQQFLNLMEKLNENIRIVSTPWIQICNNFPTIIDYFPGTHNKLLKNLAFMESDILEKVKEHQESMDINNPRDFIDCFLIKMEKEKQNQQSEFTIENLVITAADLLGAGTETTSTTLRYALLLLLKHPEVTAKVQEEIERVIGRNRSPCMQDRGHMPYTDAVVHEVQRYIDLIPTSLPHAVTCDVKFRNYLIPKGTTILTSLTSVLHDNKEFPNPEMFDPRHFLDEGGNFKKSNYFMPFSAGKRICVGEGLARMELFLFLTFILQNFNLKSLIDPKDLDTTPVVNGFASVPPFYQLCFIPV
Chain of Glyceraldehyde-3-phosphate dehydrogenase (Homo sapiens) (P04406 whole entry, looked up): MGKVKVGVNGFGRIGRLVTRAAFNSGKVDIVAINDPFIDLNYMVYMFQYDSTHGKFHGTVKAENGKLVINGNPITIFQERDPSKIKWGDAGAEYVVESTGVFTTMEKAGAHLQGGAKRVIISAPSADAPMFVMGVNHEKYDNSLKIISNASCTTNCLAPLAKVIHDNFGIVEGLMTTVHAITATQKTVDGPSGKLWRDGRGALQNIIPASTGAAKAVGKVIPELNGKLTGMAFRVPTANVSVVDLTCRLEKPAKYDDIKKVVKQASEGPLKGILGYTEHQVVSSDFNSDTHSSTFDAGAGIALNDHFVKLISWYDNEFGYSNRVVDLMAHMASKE
Chain of Cytochrome P450 3A4 (Homo sapiens) (P08684 whole entry, looked up): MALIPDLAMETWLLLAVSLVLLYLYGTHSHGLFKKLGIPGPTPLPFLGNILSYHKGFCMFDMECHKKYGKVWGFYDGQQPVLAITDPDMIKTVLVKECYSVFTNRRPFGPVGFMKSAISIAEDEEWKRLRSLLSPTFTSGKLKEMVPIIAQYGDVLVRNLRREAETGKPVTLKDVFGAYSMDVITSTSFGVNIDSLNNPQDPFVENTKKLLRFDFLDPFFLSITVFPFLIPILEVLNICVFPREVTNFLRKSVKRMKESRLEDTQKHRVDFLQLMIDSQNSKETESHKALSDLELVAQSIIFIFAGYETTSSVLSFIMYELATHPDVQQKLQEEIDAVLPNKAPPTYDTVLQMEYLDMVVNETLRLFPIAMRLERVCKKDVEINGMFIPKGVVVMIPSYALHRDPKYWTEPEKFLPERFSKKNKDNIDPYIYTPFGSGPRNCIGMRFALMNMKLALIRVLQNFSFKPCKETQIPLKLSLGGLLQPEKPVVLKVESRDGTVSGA

O=C(O)COc1ccc(Cl)cc1Cl
inactive: [1] | [2] | [3] | [4] | [5] | [6] | [7] | [8]

Cc1[nH]c(=O)n(C(C)(C)C)c(=O)c1Cl
inactive: [1] | [2] | [3] | [9] | [4] | [10] | [11] | [12]

COP(=S)(OC)Oc1ccc([N+](=O)[O-])cc1
inactive: [1] | [13] | [9] | [5] | [8] | [14]
active: [2] 8.47 µM

C#CCN1C(=O)COc2cc(F)c(N3C(=O)C4=C(CCCC4)C3=O)cc21
inactive: [1] | [3] | [9] | [15] | [5] | [10] | [8]
active: [2] 4.94 µM | [11] 84.1 µM | [12] 79.6 µM | [16] 93 µM

Clc1ccccc1-c1nnc(-c2ccccc2Cl)nn1
inactive: [1] | [13] | [9] | [5] | [10] | [8]
active: [2] 6.89 µM

C[C@H]1[C@H](c2ccc(Cl)cc2)SC(=O)N1C(=O)NC1CCCCC1
inactive: [1] | [3] | [9]
active: [2] 1.97 µM | [5] 34.8 µM | [10] 34.4 µM | [8] 0.000405 µM

CCCN(CCC)c1c([N+](=O)[O-])cc(C(F)(F)F)cc1[N+](=O)[O-]
active: [2] 8.57 µM
inactive: [1] | [13] | [9] | [10] | [8]

Oc1ccc(Cl)cc1Cc1ccccc1
not listed: [2] | [4] | [7] | [9] | [14] | [15] | [17]
inactive: all other assays above

CC1(C)C(C=C(Cl)Cl)C1C(=O)OC(C#N)c1ccc(F)c(Oc2ccccc2)c1 (stereo unspecified)
active: [2] 6.91 µM
inactive: [1] | [3] | [9] | [10] | [11] | [12] | [8]

O=S(=O)(O)C(F)(F)C(F)(F)C(F)(F)C(F)(F)C(F)(F)C(F)(F)C(F)(F)C(F)(F)F
inactive: [1] | [2] | [17] | [4] | [6] | [7] | [11] | [12] | [16]

O=C(NC(=O)c1c(F)cccc1F)Nc1ccc(OC(F)(F)C(F)OC(F)(F)F)c(Cl)c1 (stereo unspecified)
active: [8] 1.97 µM
not listed: [9] | [10] | [14] | [15] | [16] | [17]
inactive: all other assays above

CNC(=O)/C=C(\C)OP(=O)(OC)OC
inactive: [1] | [13] | [3] | [4] | [5] | [6] | [10] | [8]
active: [2] 1.9 µM
